Several values for one entry are separate records, joined by “and”; a condition that tells them apart may be missing. Equal values may be shown once. Inconclusive results are not listed. Entries that show only a call come without a potency. Where a structure was tested more than once in an assay, its records may differ in their call. Activity calls are given as the source filed them. Unless noted, calls come from the whole dose curve; as a rule, active = well fitted curve in the direction sought with a large enough effect in the repeat runs; inconclusive = weak or mixed curves; inactive = no such curve, though single readings can be large; an effect the other way counts as inactive or inconclusive.
Legend:
[1] = qHTS assay to identify small molecule antagonists of the glucocorticoid receptor (GR) signaling pathway - cell viability counter screen (AID 720693); conditions: GR-bla HeLa viability, CellTiter-Glo luminescence, 18 h, with 5 nM dexamethasone present; series mostly up to 58.5 µM; note: nearly all actives have a fitted effect of over 55% in size
[2] = qHTS assay for identifying genotoxic compounds that show differential cytotoxicity against isogenic chicken DT40 cell lines with known DNA damage response pathways - wild type cell line (AID 743012); conditions: DT40 wild type chicken cells viability, CellTiter-Glo, 40 h; series mostly up to 68.4 µM; note: nearly all actives have a fitted effect of over 60% in size; note: potency is the fitted concentration of half-maximal effect
Procedure, shortened: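 300 wt DT40 cells/well; cpd (DMSO) pintool-transferred after ~0.5 h at 37 C/5% CO2; 40 h incubation; CellTiter-Glo added, 30 min RT; luminescence read.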

[3] = qHTS assay for identifying genotoxic compounds that show differential cytotoxicity against isogenic chicken DT40 cell lines with known DNA damage response pathways - Rev3 mutant cell line (AID 743014); conditions: chicken DT40 Rev3-/- viability, CellTiter-Glo, 40 h; series mostly up to 68.4 µM; note: nearly all actives have a fitted effect of over 55% in size; note: potency is the fitted concentration of half-maximal effect
[4] = qHTS assay for identifying genotoxic compounds that show differential cytotoxicity against isogenic chicken DT40 cell lines with known DNA damage response pathways - Rad54/Ku70 mutant cell line (AID 743015); conditions: DT40 Rad54/Ku70 mutant viability, CellTiter-Glo, 40 h; series mostly up to 66.8 µM; note: nearly all actives have a fitted effect of over 60% in size; note: potency is the fitted concentration of half-maximal effect
[5] = qHTS assay to identify small molecule antagonists of the androgen receptor (AR) signaling pathway - cell viability counter screen (AID 743033; note: nearly all actives have a fitted effect of over 45% in size); conditions: AR-bla HEK293 viability, CellTiter-Glo luminescence, 16 h; series mostly up to 58.5 µM
[6] = qHTS assay to identify small molecule antagonists of the androgen receptor (AR) signaling pathway using the MDA cell line - cell viability counter screen (AID 743041; note: nearly all actives have a fitted effect of over 45% in size); conditions: MDA-kb2 viability, CellTiter-Fluor, 16 h, cells co-treated with R1881 androgen agonist; series mostly up to 70.3 µM
Procedure, shortened: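 Cytotoxicity counter screen: MDA-kb2 AR-luc cells, compound + R1881, 16 h, 37C, 0% CO2; CellTiter-Fluor added at 15.5 h, fluorescence read after 30 min.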

[7] = target: Androgen receptor (Homo sapiens) (UniProt P10275); experiment: qHTS assay to identify small molecule antagonists of the androgen receptor (AR) signaling pathway (AID 743035; active = well fitted inhibition curve with a large enough effect in the signal ratio in the repeat runs, not every such curve was filed as active; the % refers to the signal ratio; note: potency is the fitted concentration of half-maximal effect); conditions: HEK293 AR-UAS-bla, R1881-stimulated, beta-lactamase FRET, 16 h; series mostly up to 58.5 µM
Androgen receptor (Homo sapiens), sequence (P10275 whole entry, looked up): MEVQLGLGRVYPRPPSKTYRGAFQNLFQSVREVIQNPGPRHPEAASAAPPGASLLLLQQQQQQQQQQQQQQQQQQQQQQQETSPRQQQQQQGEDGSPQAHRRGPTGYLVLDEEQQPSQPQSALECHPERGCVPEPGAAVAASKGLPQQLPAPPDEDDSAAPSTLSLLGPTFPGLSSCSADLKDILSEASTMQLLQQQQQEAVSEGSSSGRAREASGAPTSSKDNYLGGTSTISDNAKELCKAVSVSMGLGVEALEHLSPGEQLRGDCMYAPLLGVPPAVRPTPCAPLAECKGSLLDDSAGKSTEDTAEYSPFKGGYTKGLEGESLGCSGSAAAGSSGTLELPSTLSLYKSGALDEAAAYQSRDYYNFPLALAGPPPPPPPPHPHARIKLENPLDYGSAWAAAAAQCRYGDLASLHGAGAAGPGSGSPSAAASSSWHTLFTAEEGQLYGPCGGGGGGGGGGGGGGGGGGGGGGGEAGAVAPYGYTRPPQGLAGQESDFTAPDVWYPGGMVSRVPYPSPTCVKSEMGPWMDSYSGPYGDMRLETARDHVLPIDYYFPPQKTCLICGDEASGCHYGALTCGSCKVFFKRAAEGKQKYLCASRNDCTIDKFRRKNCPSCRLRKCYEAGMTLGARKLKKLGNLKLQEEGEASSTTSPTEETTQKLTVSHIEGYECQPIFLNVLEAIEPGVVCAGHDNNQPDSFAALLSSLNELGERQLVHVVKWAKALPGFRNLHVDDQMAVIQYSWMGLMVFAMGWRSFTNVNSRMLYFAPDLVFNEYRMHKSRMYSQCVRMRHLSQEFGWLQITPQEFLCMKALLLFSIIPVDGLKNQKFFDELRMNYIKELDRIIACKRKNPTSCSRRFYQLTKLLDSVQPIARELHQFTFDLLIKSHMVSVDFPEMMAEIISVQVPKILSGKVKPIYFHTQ
Procedure, shortened: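 In this cell-based reporter screen, compounds were tested in concentration series against R1881-activated HEK293 cells expressing beta-lactamase under UAS control; after 16 h at 37C, FRET substrate was added and fluorescence read 2 h later.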

[8] = target: Androgen receptor (Homo sapiens) (UniProt P10275); experiment: qHTS assay to identify small molecule agonists of the androgen receptor (AR) signaling pathway (AID 743036; active = well fitted activation curve with a large enough effect in the signal ratio in the repeat runs, with a control signal flat, not every such curve was filed as active; the % refers to the signal ratio); conditions: HEK293 AR-UAS-bla GripTite, beta-lactamase FRET ratio, 16 h; series mostly up to 62.4 µM
Source text: U.S. Tox21 Program National Center for Advancing Translational Sciences [NCATS] NIH Chemical Genomics Center [NCGC] U.S. Environmental Protection Agency [EPA] National Institutes of Environmental Health Sciences [NIEHS] National Toxicology Program [NTP] U.S. Food and Drug Administration [FDA] Tox21 Assay Overview: Androgen receptor (AR), a nuclear hormone receptor, plays a critical role in AR-dependent prostate cancer and other androgen related diseases. Endocrine disrupting chemicals (EDCs) and their interactions with steroid hormone receptors like AR may cause disruption of normal endocrine function as well as interfere with metabolic homeostasis, reproduction, developmental and behavioral functions. To identify the compounds that activate AR signaling, GeneBLAzer AR-UAS-bla-GripTite cell line (Invitrogen, Carlsbad, CA, USA) containing a beta-lactamase reporter gene under the control of an Upstream Activator Sequence (UAS) stably integrated into HEK293 cells was used to screen the Tox21 10K compound library.
Tox21 Assay Protocol Summary: AR-bla cells were dispensed at 2,000 cells/6 uL/well of assay medium into black wall/clear-bottom 1536-well plates using a Multidrop Combi (ThermoFisher Scientific, Waltham, MA) dispenser. After the assay plates were incubated at 37C and 5% CO2 for 4 h, 23 nL of compounds dissolved in DMSO, positive controls or DMSO only was transferred to the assay plate by a Pintool station (Kalypsys, San Diego, CA). The plates were incubated at 37C and 5% CO2 for 16 h. Then 1 uL of LiveBLAzerTM B/G FRET substrate was added using a Bioraptr Flying Reagent Dispenser (FRD) workstation (Beckman Coulter, Indianapolis, IN, USA). The plates were incubated at room temperature for 2 h, and fluorescence intensity was measured by an Envision plate reader (PerkinElmer, Shelton, CT).

[9] = target: Androgen receptor (Homo sapiens) (UniProt P10275); experiment: qHTS assay to identify small molecule agonists of the androgen receptor (AR) signaling pathway using the MDA cell line (AID 743040; note: nearly all actives have a fitted effect of over 20% in size); conditions: MDA-kb2 AR-luc cells, MMTV luciferase, 16 h, stronger effect = higher value; series mostly up to 70.3 µM
Procedure, shortened: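 Luciferase read-out, ONE-Glo, 30 min RT. Cells: MDA-kb2 AR-luc, MMTV promoter with AR and GR response elements. Compound exposure 16 h, 37C, 0% CO2, after 5 h pre-incubation. qHTS agonist mode.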

[10] = target: Androgen receptor (Homo sapiens) (UniProt P10275); experiment: qHTS assay to identify small molecule antagonists of the androgen receptor (AR) signaling pathway using the MDA cell line (AID 743042; note: nearly all actives have a fitted effect of over 55% in size; note: potency is the fitted concentration of half-maximal effect); conditions: MDA-kb2 AR-luc, MMTV luciferase, R1881 antagonist, 16 h; series mostly up to 70.3 µM
Procedure, shortened: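 MDA-kb2 breast carcinoma cells carrying MMTV-luciferase (AR/GR responsive) were co-treated with compounds and the agonist R1881 for 16 h at 37C. Inhibition read as ONE-Glo luminescence; CellTiter-Fluor fluorescence measured in parallel for cytotoxicity.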

Structure (SMILES)	Potency [1]	Potency [2]	Potency [3]	Potency [4]	outcome [5]	outcome [6]	Potency [7]	outcome [8]	outcome [9]	Potency [10]
Nc1ccc([As](=O)(O)O)cc1	inactive	inactive	inactive and 29.8 µM (active)	inactive and 13.3 µM (active)	inactive	inactive	–	–	–	–
N#Cc1ccccn1	inactive	inactive	inactive	inactive	inactive	–	–	–	–	–
Oc1ccc(Cl)cc1	inactive	inactive	inactive	inactive	inactive	–	–	–	–	–
Sc1ccccc1	inactive	inactive	inactive	inactive	inactive	–	–	–	–	–
O=C(O)CCCc1ccc(N(CCCl)CCCl)cc1	inactive	21.1 µM (active) and 770 nM (active)	1.88 µM (active) and 2.18 µM (active) and 43.3 nM (active)	3.86 µM (active)	inactive	–	–	–	–	–
CC(C)(C)C(=O)CCl	inactive	inactive	inactive	inactive	inactive	inactive	inactive	inactive	inactive	inactive
NNc1ccccc1	inactive	inactive	inactive and 60.4 µM (active)	inactive and 48 µM (active)	inactive	–	–	–	–	–
ClC(Cl)c1ccccc1	inactive	inactive	inactive	inactive	inactive	inactive	–	–	–	–
CC(C)CCCCCCOC(=O)c1ccccc1C(=O)OCCCCCCC(C)C	inactive	inactive	inactive	inactive	inactive	–	–	inactive	inactive	inactive
CC12CC1(C)C(=O)N(c1cc(Cl)cc(Cl)c1)C2=O (stereo unspecified)	inactive	inactive	24.3 µM (active)	inactive	inactive	–	6.14 µM (active) and 3.89 µM (active)	inactive	inactive	19.3 µM (active) and 9.69 µM (active)
CNC(=O)O/N=C/C(C)(C)S(C)=O (stereo unspecified)	inactive	inactive	inactive	inactive	inactive	inactive	–	–	–	–
C=C(C)C(=O)OCC(CC)CCCC (stereo unspecified)	inactive	inactive	inactive	inactive	inactive	–	–	–	–	–
CCCCCCCCCCCCCCCCCC(=O)O	inactive	inactive	60.7 µM (active) and inactive	inactive	inactive	inactive	–	–	–	–
Cc1cccc(N)c1C	inactive	inactive	inactive	inactive	inactive	–	–	–	–	–
CC(C)c1cccc(C(C)C)c1O	inactive	inactive	inactive	inactive	inactive	inactive	inactive	inactive	inactive	inactive
C=CCN=C=S	inactive	inactive	62.5 µM (active)	inactive	inactive	–	–	–	–	–
CCCCC(CC)C(=O)Cl (stereo unspecified)	inactive	inactive	inactive	inactive	inactive	–	–	–	–	–
N#Cc1cccc(C#N)c1	inactive	inactive	inactive	inactive	inactive	–	–	–	–	–
COS(=O)(=O)OC	inactive	inactive	inactive	inactive	inactive	inactive	–	–	–	–
O=C(O)Cc1ccccc1	inactive	inactive	inactive	inactive	inactive	–	–	–	–	–
CNC(=O)O/N=C/C(C)(C)S(C)(=O)=O	inactive	inactive	inactive	inactive	inactive	–	inactive	inactive	inactive	inactive
c1ccc2c(c1)CCCC2	inactive	inactive	inactive	inactive	inactive	–	inactive	inactive	inactive	inactive
O=P1(NCCCl)OCCCN1CCCl (stereo unspecified)	inactive	inactive	inactive	inactive	inactive	–	–	–	–	–

Structure (SMILES)	Potency [1]	Potency [2]	Potency [3]	Potency [4]	outcome [5]	outcome [6]	Potency [7]	outcome [8]	outcome [9]	Potency [10]
O=[N+]([O-])c1ccc(Cl)c(Cl)c1	inactive	inactive	inactive	inactive	inactive	inactive	–	–	–	–
CCNc1nc(Cl)nc(NC(C)C)n1	inactive	inactive	inactive	inactive	inactive	–	–	–	–	–
Nc1cccc(Cl)c1	inactive	inactive	inactive	inactive	inactive	inactive	–	–	–	–
C/C=C/c1ccc2c(c1)OCO2	inactive	inactive	inactive	inactive	inactive	–	–	–	–	–
FC(F)(F)c1ccc(Cl)cc1	inactive	inactive	inactive	inactive	inactive	–	–	–	–	–
Clc1cnc(Oc2ccc(Oc3ncc(Cl)cc3Cl)cc2)c(Cl)c1	inactive	inactive	inactive	inactive and 30.6 µM (active)	inactive	inactive	–	–	–	–
C[C@]12CC[C@H](O)CC1=CC[C@@H]1[C@@H]2CC[C@]2(C)C(=O)CC[C@@H]12	inactive	29.8 µM (active)	26.6 µM (active) and 68.7 µM (active) and 54.5 µM (active)	29.8 µM (active) and 61.2 µM (active) and 54.5 µM (active)	inactive	inactive	–	–	–	–
COP(=S)(OC)Oc1ccc(SC)c(C)c1	–	54.5 µM (active)	inactive	inactive and 61.1 µM (active)	inactive	–	–	–	–	–
Oc1c(Br)cc(Br)cc1Br	inactive	inactive	inactive	inactive	inactive	inactive	–	–	–	–
Cc1cccc(C)c1N	inactive	inactive	inactive	inactive	inactive	inactive	–	–	–	–
CNC(=O)O/N=C/C(C)(C)SC	inactive	inactive	inactive	inactive	inactive	inactive	–	–	–	–
[N-]=[N+]=CC(=O)OC[C@H](N)C(=O)O	inactive	inactive	inactive	inactive	inactive	inactive	–	–	–	–
O=C(O)C1C(C(=O)O)C2(Cl)C(Cl)=C(Cl)C1(Cl)C2(Cl)Cl (stereo unspecified)	–	inactive	inactive	inactive	inactive	–	–	–	–	–
Cc1ccc(O)c(C)c1	–	inactive	inactive	inactive	inactive	–	–	–	–	–
Cc1cc(O)ccc1Cl	inactive	inactive	inactive	inactive	inactive	inactive	–	–	–	–
CCOP(=S)(OCC)Oc1cc(C)nc(C(C)C)n1	–	inactive	inactive	inactive and 30.6 µM (active)	inactive	–	–	–	–	–
CCOc1ccc(N)cc1	inactive	inactive	inactive	61.3 µM (active) and inactive	inactive	inactive	–	–	–	–
CNC(=O)Oc1cccc2ccccc12	inactive	–	inactive	inactive	inactive	inactive	–	–	–	–
Cc1cccc(C)c1NC(=O)CN1CCCC1=O	inactive	inactive	inactive	inactive	inactive	inactive	–	–	–	–
O=S(=O)(O)OOS(=O)(=O)O	–	inactive	inactive	inactive	inactive	–	–	–	–	–
ClCCOCCCl	inactive	inactive	inactive	inactive	inactive	inactive	–	–	–	–
CC[N+](=O)[O-]	inactive	inactive	inactive	inactive	inactive	inactive	–	–	–	–
COc1cc(-c2ccc(N)c(OC)c2)ccc1N	inactive	68.6 µM (active) and 16.4 µM (active)	14.7 µM (active)	–	inactive	inactive	–	–	–	–

Structure (SMILES)	Potency [1]	Potency [2]	Potency [3]	Potency [4]	outcome [5]	outcome [6]	Potency [7]	outcome [8]	outcome [9]	Potency [10]
CN(C)C(=O)C(c1ccccc1)c1ccccc1	inactive	inactive	inactive	inactive	inactive	inactive	–	–	–	–
Cl/C=C/Cl	–	inactive	inactive	inactive	inactive	–	–	–	–	–
CC(=O)C1CCOC1=O (stereo unspecified)	inactive	inactive	–	inactive	inactive	inactive	–	–	–	–
C=CC(=O)OCC(CC)CCCC (stereo unspecified)	inactive	–	–	–	inactive	–	–	–	–	–
Cc1ccccc1N	–	inactive	inactive	inactive	inactive	–	–	–	–	–
OCc1ccco1	inactive	inactive	inactive	inactive	inactive	inactive	–	–	–	–
CNCC(O)c1ccc(O)cc1 (stereo unspecified)	inactive	inactive	inactive	inactive	inactive	inactive	–	–	–	–
CCOC(=O)CC(SP(=O)(OC)OC)C(=O)OCC (stereo unspecified)	inactive	inactive	inactive	inactive	inactive	inactive	–	–	–	–
CCCOC(=O)c1ccccc1C(=O)OCCC	inactive	inactive	–	inactive	inactive	inactive	–	–	–	–
Cl[C@H]1OCCO[C@@H]1Cl	–	inactive	inactive	inactive	inactive	–	–	–	–	–
CN(C)C(=O)Cl	–	inactive	inactive	inactive	inactive	–	–	–	–	–
CN(C)C(=O)Nc1cccc(C(F)(F)F)c1	inactive	inactive	inactive	inactive	inactive	inactive	–	–	–	–
Cc1ccc(N=C=O)cc1N=C=O	–	inactive	inactive	62.7 µM (active) and inactive	inactive	–	–	–	–	–
C=CC#N	inactive	inactive	inactive	inactive	inactive	inactive	–	–	–	–
CN(C)NC(=O)CCC(=O)O	inactive	–	–	–	inactive	inactive	–	–	–	–
O=[N+]([O-])c1cc([As](=O)(O)O)ccc1O	–	inactive	inactive	inactive	inactive	–	–	–	–	–
CN(C)CCC#N	–	inactive	inactive	inactive	inactive	inactive	–	–	–	–
Cc1cccc(N)c1	–	inactive	inactive	inactive	inactive	–	–	–	–	–
Cc1cc(Cl)ccc1OC(C)C(=O)O (stereo unspecified)	–	inactive	inactive	inactive	inactive	inactive	–	–	–	–
Nc1ncc([N+](=O)[O-])s1	–	inactive	inactive	inactive	inactive	inactive	–	–	–	–
OCCCCO	–	inactive	inactive	inactive	inactive	–	–	–	–	–
OCC(O)CCl (stereo unspecified)	–	inactive	inactive	inactive	inactive	inactive	–	–	–	–
CN1C(=O)CCS(=O)(=O)C1c1ccc(Cl)cc1 (stereo unspecified)	–	inactive	inactive	inactive	inactive	inactive	–	–	–	–

From PubChem BioAssay (Tox21)
